In all, about 39,000 compounds went through this assay and about 3,300 (8.5%) were called active. The entries come from a sample that favours actives as a whole.

The experiment deals with HepG2. Kind of experiment: cytotoxicity call (relative viability < 0.9). The note with it: 10 µM.
As to `COc1ccc2ccccc2c1-c1c(OC)ccc2ccccc12`, the cytotoxicity call was “inactive”. The entry for `C[C@H]1CN([C@@H](C)CO)S(=O)(=O)c2ccc(C#Cc3cccc(F)c3)cc2O[C@H]1CN(C)CC1CC1` is “inactive”; for `C[C@@H]1CN([C@H](C)CO)C(=O)Cc2cc(NC(=O)Nc3ccccc3)ccc2O[C@@H]1CN(C)Cc1ccc(Oc2ccccc2)cc1` it is “active”; for `Cc1ccc(S(=O)(=O)Nc2ccc3c(c2)C(=O)N([C@H](C)CO)C[C@@H](C)[C@H](CN(C)C(=O)Nc2ccc(F)cc2)OCCCC[C@@H](C)O3)cc1` it is “active”. On to `CO[C@H](CN(C)C(=O)Nc1ccc(C(F)(F)F)cc1)[C@@H](C)CN(Cc1ccccc1Cl)[C@@H](C)CO`, for which the cytotoxicity call is “inactive”.

As for `C[C@@H]1CN([C@@H](C)CO)C(=O)c2cc(NS(=O)(=O)c3cccs3)ccc2O[C@@H](C)CCCCO[C@@H]1CN(C)CC1CCCCC1`, the cytotoxicity call is “inactive”. With `CCC(=O)N(C)C[C@H]1Oc2ncc(C#C[C@H](C)O)cc2C(=O)N([C@H](C)CO)C[C@H]1C` the entry was “inactive”. With `C[C@H]1CN([C@@H](C)CO)C(=O)c2cc(-c3cccc(C(=O)N(C)C)c3)cnc2O[C@H]1CN(C)C(=O)Cc1ccccn1` the entry was “inactive”.

`CCOC(=O)CCn1cc(F)c(=O)[nH]c1=O`: the cytotoxicity call is “inactive”. The entry for `C[C@@H]1CCCCO[C@H](CN(C)Cc2ccc3c(c2)OCO3)[C@H](C)CN([C@@H](C)CO)C(=O)c2cc(NC(=O)Nc3ccc4c(c3)OCO4)ccc2O1` is “active”; for `C[C@H]1CCCCO[C@@H](CN(C)C(=O)NC2CCCCC2)[C@@H](C)CN([C@@H](C)CO)C(=O)c2cc(NS(=O)(=O)c3cccs3)ccc2O1` it is “inactive”; for `NCc1ccc(C(N)=O)cc1` it is “inactive”.

For the molecule `COc1ccc(CNC(=O)C[C@H]2C[C@@H]3c4cc(NS(=O)(=O)c5ccc(F)cc5)ccc4O[C@@H]3[C@@H](CO)O2)cc1`, the cytotoxicity call is “inactive”.

For the molecule `CNC[C@H]1Oc2ccc(NS(=O)(=O)c3cn(C)cn3)cc2CC(=O)N([C@@H](C)CO)C[C@H]1C`, the cytotoxicity call is “inactive”. With `COc1ccc(NC(=O)N(C)C[C@H]2Oc3ccc(NC(=O)Nc4cccc5ccccc45)cc3C(=O)N([C@@H](C)CO)C[C@@H]2C)cc1` the entry was “inactive”; with `C[C@H]1CN([C@@H](C)CO)C(=O)c2cc(NS(=O)(=O)c3ccc(Cl)cc3)ccc2O[C@@H]1CN(C)Cc1ccc(-c2ccccc2)cc1`, “inactive”. The entry for `C[C@@H]1CN([C@H](C)CO)C(=O)c2cc(NC(=O)Nc3ccc(F)cc3)ccc2O[C@@H](C)CCCCO[C@H]1CN(C)Cc1ccncc1` is “inactive”; for `O=C(/C=C/c1cccc(-c2cn(-c3cccc(C(=O)N4CCC5(CC4)C(=O)NCN5c4ccccc4)c3)nn2)c1)NO` it is “inactive”.

With `Cc1noc(C)c1C(=O)OCC(=O)NC1CC1`, the cytotoxicity call was “inactive”. With `C[C@@H]1CCCCO[C@@H](CN(C)Cc2ccc(Cl)c(Cl)c2)[C@H](C)CN([C@@H](C)CO)C(=O)c2cc(NS(=O)(=O)c3ccc(F)cc3)ccc2O1` the entry was “active”; with `C[C@@H]1CCCCO[C@H](CN(C)S(=O)(=O)c2ccccc2)[C@@H](C)CN([C@H](C)CO)C(=O)c2cc(NS(=O)(=O)c3cn(C)cn3)ccc2O1`, “inactive”. The entry for `C[C@@H]1CN([C@@H](C)CO)C(=O)c2cc(NC(=O)Nc3cccc4ccccc34)ccc2O[C@H]1CN(C)Cc1ccncc1` is “inactive”; for `COc1ccc(NC(=O)O[C@H]2[C@H](OC(=O)Nc3ccccc3-c3ccccc3)[C@H](OC(=O)Nc3ccccc3-c3ccccc3)[C@@H](OC)O[C@@H]2COC(=O)NCCCCCC(=O)NO)cc1` it is “inactive”; for `C[C@@H]1CN([C@H](C)CO)S(=O)(=O)c2ccc(-c3ccccc3F)cc2O[C@@H]1CN(C)Cc1cncnc1` it is “inactive”. As to `COc1ccc(S(=O)(=O)Nc2ccc3c(c2)C(=O)N([C@@H](C)CO)C[C@H](C)[C@H](CN(C)C(=O)Nc2cccc4ccccc24)OCCCC[C@@H](C)O3)cc1`, the cytotoxicity call was “inactive”. The entry for `Cc1cc(=O)oc2cc(O)c(O)cc12` is “inactive”; for `C[C@@H]1CN([C@H](C)CO)C(=O)c2cccc(NC(=O)Nc3ccc(C(F)(F)F)cc3)c2O[C@H]1CN(C)Cc1ccc(C(=O)Nc2ccccc2N)cc1` it is “inactive”. The entry for `C[C@@H]1CN([C@H](C)CO)C(=O)c2cc(NS(=O)(=O)c3ccc(Cl)cc3)ccc2O[C@@H]1CN(C)C(=O)Nc1ccc(C(F)(F)F)cc1` is “active”; for `[O-][n+]1onc2c1CCc1c-2nn(-c2ccccc2)[n+]1[O-]` it is “inactive”; for `C[C@H](CO)N1C[C@H](C)[C@@H](CN(C)Cc2ccc(Oc3ccccc3)cc2)Oc2ccc(NC(=O)CCC(F)(F)F)cc2CC1=O` it is “active”. The entry for `C[C@H](CO)N1C[C@H](C)[C@@H](CN(C)Cc2ccc3c(c2)OCO3)Oc2ccc(NC(=O)Nc3ccc(C(F)(F)F)cc3)cc2C1=O` is “active”; for `Clc1ccc2c(c1)C(N1CCNCC1)=Nc1ccccc1O2` it is “active”; for `O=C1N[C@H]2[C@@H]1[C@@H]1C=C[C@H]2C1` it is “inactive”. On to `OCC(O)C(O)CO` (stereo not given), for which the cytotoxicity call is “inactive”. With `CN1CCN(Cc2ccc(NC(=O)Nc3ccc(Oc4cc(NC(=O)C5CC5)ncn4)cc3)cc2C(F)(F)F)CC1` the entry was “active”.

On to `COc1cccc(C#Cc2ccc3c(c2)O[C@H](CN(C)C(=O)c2ccccn2)[C@H](C)CN([C@@H](C)CO)S3(=O)=O)c1`, for which the cytotoxicity call is “inactive”. With `C[C@@H]1CN([C@H](C)CO)C(=O)c2cccc(NC(=O)c3cnccn3)c2O[C@H]1CN(C)CC1CCCCC1` the entry was “inactive”; with `COc1ccc(S(=O)(=O)Nc2cccc3c2O[C@H](CN(C)Cc2ccc(Oc4ccccc4)cc2)[C@@H](C)CN([C@H](C)CO)C3=O)cc1`, “inactive”. With `C[C@@H]1CN([C@H](C)CO)C(=O)CCCn2nncc2CO[C@@H]1CN(C)S(=O)(=O)c1ccc(-c2ccccc2)cc1` the entry was “inactive”; with `CSc1nc(C)cc(OCCO)n1`, “inactive”. The entry for `C[C@H](CO)N1C[C@H](C)[C@H](CN(C)C(=O)Cc2ccccn2)Oc2cc(-c3ccc(C(=O)N(C)C)cc3)ccc2S1(=O)=O` is “inactive”. `CCNc1nc(OCCO)nc(N(C)C)n1`: the cytotoxicity call is “inactive”. With `C[C@H]1CN([C@@H](C)CO)C(=O)c2cc(NC(=O)Cc3ccccc3)ccc2O[C@@H]1CN(C)C(=O)Nc1ccc(C(F)(F)F)cc1` the entry was “inactive”.

With `C[n+]1ccc(CCCO)cc1`, the cytotoxicity call is “inactive”. For the molecule `C[C@H]1CN([C@@H](C)CO)C(=O)c2cc(NS(=O)(=O)c3cn(C)cn3)ccc2O[C@@H]1CN(C)S(=O)(=O)c1ccccc1`, the cytotoxicity call is “inactive”. `C[C@H](CO)N1C[C@H](C)[C@H](CN(C)S(=O)(=O)c2ccc(F)cc2)Oc2ncc(C#CC(C)(C)O)cc2C1=O`: the cytotoxicity call was “inactive”. With `CCc1cccc(C(C)C)c1NC(=O)Nc1ccccc1` the entry was “inactive”. In the case of `C[C@H]1CN([C@@H](C)CO)C(=O)c2c(c3ccccc3n2C)-c2ccccc2CO[C@H]1CN(C)Cc1ccc2c(c1)OCCN2C`, the cytotoxicity call was “inactive”.

`Nc1ccc(Cl)nn1`: the cytotoxicity call was “inactive”. Consider `C[C@H](CO)N1C[C@H](C)[C@@H](CN(C)S(=O)(=O)c2ccc(Cl)cc2)Oc2c(NC(=O)Nc3cccc4ccccc34)cccc2C1=O`, for which the cytotoxicity call is “active”. The entry for `C[C@H]1CCCCO[C@H](CN(C)Cc2ccc3c(c2)OCO3)[C@@H](C)CN([C@@H](C)CO)C(=O)c2cc(NC(=O)Nc3ccccc3)ccc2O1` is “inactive”; for `C[C@H]1CN([C@@H](C)CO)C(=O)Cc2cc(NC(=O)Nc3ccc(C(F)(F)F)cc3)ccc2O[C@H]1CN(C)Cc1ccccc1` it is “active”. For `C=CC(=O)Nc1ccccc1[C@@H](CCc1ccc(OC)c(OC)c1)OC(=O)[C@@H]1CCCCN1C(=O)C(=O)C(C)(C)CC`, the cytotoxicity call is “inactive”.

With `COc1ccc(CN(C)C[C@H]2OCCCC[C@@H](C)Oc3ccc(NC(=O)NC(C)C)cc3C(=O)N([C@H](C)CO)C[C@@H]2C)cc1`, the cytotoxicity call is “inactive”. The entry for `CCN(CC)CCNC(=O)c1c(C)[nH]c(/C=C2/C(=O)Nc3ccc(-c4csc(-c5ccccc5)n4)cc32)c1C` is “active”; for `Cc1noc(C)c1S(=O)(=O)Nc1ccc2c(c1)C(=O)N([C@@H](C)CO)C[C@@H](C)[C@@H](CN(C)C(=O)Nc1cccc3ccccc13)OCCCC[C@@H](C)O2` it is “active”. `O=C(C[C@@H]1CC[C@H]2[C@@H](COC[C@@H](O)CN2S(=O)(=O)c2ccc(F)cc2)O1)NCc1ccc(Cl)c(Cl)c1`: the cytotoxicity call is “inactive”. The entry for `C[C@@H]1CN([C@@H](C)CO)C(=O)CCCn2nncc2CO[C@@H]1CN(C)C(=O)Nc1ccc2c(c1)OCO2` is “inactive”; for `CC1Cc2ccccc2N1NC(=O)c1ccc(Cl)c(S(N)(=O)=O)c1` (stereo not given) it is “inactive”; for `C[C@@H]1CCCCO[C@@H](CN(C)C(=O)Nc2cccc3ccccc23)[C@@H](C)CN([C@@H](C)CO)C(=O)c2cc(NC(=O)NC3CCCCC3)ccc2O1` it is “inactive”. The entry for `O=C(C[C@H]1C=C[C@H](NC(=O)c2ccc3c(c2)OCO3)[C@H](CO)O1)NCc1ccc(Oc2ccccc2)cc1` is “inactive”; for `C[C@H](CO)N1C[C@H](C)[C@H](CN(C)S(C)(=O)=O)Oc2ccc(NC(=O)NC3CCCCC3)cc2CC1=O` it is “inactive”; for `C[C@@H]1CN([C@@H](C)CO)C(=O)Cc2cc(NC(=O)Nc3ccc(C(F)(F)F)cc3)ccc2O[C@@H]1CN(C)Cc1ccc(Oc2ccccc2)cc1` it is “active”.

In the case of `Cc1cccc(NC(=O)Nc2ccc3c(c2)C(=O)N(C)[C@H]2CC[C@H](CC(=O)NCc4ccccc4Cl)O[C@H]2CO3)c1`, the cytotoxicity call is “inactive”. With `C[C@H](CO)N1C[C@H](C)[C@H](CN(C)CC2CC2)Oc2ccc(NS(=O)(=O)c3ccc(F)cc3)cc2C1=O` the entry was “inactive”.

These data come from the antibiotic and cytotoxicity screens of Wong et al. (2023).
